This is one part of a sample in which hits are shown more often than they occur.
DT40 TDP1 CPT – DT40-hTDP1 cell growth loss with CPT; chicken DT40 Tdp1-/-;hTDP1 cells + 20 nM CPT, ATP luminescence, 48 h; Potency, µM (series often up to 46.2 µM), for the others: at the top dose activity change, negative = growth inhibition, usual class: inhibitors; actives 12% (n = 420,000); AID 686979; further: potency means the concentration at half of the fitted maximal effect; nearly all actives have a fitted effect of over 55% in size
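Chicken DT40 Tdp1-/- cells complemented with human TDP1, 400 cells/well, exposed to compounds plus 20 nM camptothecin for at least 48 h at 37 C; viability read as ATP content by CellTiter-Glo luminescence.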
HT1080-NT tox – kills 2HG-producing HT-1080-NT fibrosarcoma cells | HT-1080-NT fibrosarcoma viability, CellTiter-Glo ATP luminescence, 48 h | Potency, µM (highest dose often 46.1 µM), without a hit: at the highest dose activity, negative = less viability, most hits filed as cytotoxic | actives 1.6% (n = 360,000);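 further: NT is the 2HG producing partner of a matched IDH1 knockdown line; potency means the concentration at half of the fitted maximal effect; 0% = DMSO-treated cells and -100% = media-only wells without cells; nearly all actives have a fitted effect of over 55% in size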
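Compounds were tested in concentration-response format on HT-1080-NT cells for 48 hours at 37 degrees C. Cell viability came from CellTiter-Glo luminescence; curves were classified by r2, response magnitude and activity.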
IL1B secr inh – inflammasome signaling inhibition, IL-1 beta readout; actives 4.7% (n = 360,000); THP-1 LPS/ATP IL-1B secretion, AlphaLISA, 16 h; stronger effect = lower value; activity change, % at 57.5 µM; in the data active means activity change below about -50%; inconclusive means mostly about -30% to -49%
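THP-1 cells pretreated 1 hr with compounds (up to 57.5 uM final), then stimulated with LPS (250 ng/mL final) plus ATP (1.25 mM final); secreted IL-1B measured by AlphaLISA after 16 hr, decreased signal indicating inhibition.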
HT1080 IDH1KD tx – HT-1080 IDH1 knockdown cell toxicity (counter line); HT-1080 IDH1 knockdown viability, ATP luminescence, 48 h; Potency, µM (series often up to 46.1 µM), inactives show at the highest dose activity, negative = toxicity, hits mostly cytotoxic; actives 2% (n = 360,000); AID 686971;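 further: potency means the concentration at half of the fitted maximal effect; 0% = DMSO wells and -100% = cell-free medium wells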
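Knockdown cells (IDH1KD HT-1080) received compounds 2 h after plating at 750 cells/well and were kept 48 h at 37 °C in 5% FBS RPMI. A CellTiter-Glo luminescence read gave % activity for curve fitting.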
12-LOX inh – ALOX12 (human) lipoxygenase inhibition | actives 1.1% (n = 580,000) | AID 1671190 | purified 12hLO, xylenol orange hydroperoxide absorbance | P18054 | Potency, µM (top dose mostly 108 µM), for inactives: top-dose activity change, negative = inhibition, hits mostly inhibitors; further: potency means the concentration at half of the fitted maximal effect
Target sequence (P18054 whole entry, looked up): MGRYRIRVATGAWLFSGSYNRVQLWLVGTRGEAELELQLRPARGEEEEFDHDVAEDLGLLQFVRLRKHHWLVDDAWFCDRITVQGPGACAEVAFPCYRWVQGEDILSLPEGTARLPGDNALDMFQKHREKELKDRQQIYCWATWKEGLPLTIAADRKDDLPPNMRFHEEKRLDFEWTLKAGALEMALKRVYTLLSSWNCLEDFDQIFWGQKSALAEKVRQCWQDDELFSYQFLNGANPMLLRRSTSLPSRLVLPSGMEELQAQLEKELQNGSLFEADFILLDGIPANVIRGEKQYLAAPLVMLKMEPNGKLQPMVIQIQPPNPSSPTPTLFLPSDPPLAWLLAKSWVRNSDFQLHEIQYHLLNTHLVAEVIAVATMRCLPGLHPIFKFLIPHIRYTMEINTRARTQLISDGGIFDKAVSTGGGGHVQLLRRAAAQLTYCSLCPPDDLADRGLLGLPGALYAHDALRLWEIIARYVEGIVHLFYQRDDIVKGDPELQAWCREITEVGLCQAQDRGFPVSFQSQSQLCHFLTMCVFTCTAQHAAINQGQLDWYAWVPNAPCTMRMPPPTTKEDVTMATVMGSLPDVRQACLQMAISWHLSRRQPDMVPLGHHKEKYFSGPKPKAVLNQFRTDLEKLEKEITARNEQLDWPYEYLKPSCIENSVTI
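Purified human 12hLO (150 nM final) in 25 mM Hepes, 0.01% Triton X-100, pH 7.0 was preincubated 15 min at room temperature with compound. Then 40 uM arachidonic acid was added, 30 min. Hydroperoxide was read by Fe-XO absorbance ratio 573/405 nm.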
TDP1 cell noCPT – qHTS for Inhibitors of human tyrosyl-DNA phosphodiesterase 1 (TDP1): qHTS in cells in absence of CPT. DT40 Tdp1-/- hTDP1 cells, no CPT, ATP luminescence, 48 h. AID 686978, 2013. actives 15% (n = 420,000). Potency, µM (series often up to 46.2 µM), for inactives: at the highest dose activity change, negative = growth inhibition, most hits filed as inhibitors; further: potency means the concentration at half of the fitted maximal effect; nearly all actives have a fitted effect of over 55% in size
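Growth of hTDP1-complemented DT40 Tdp1-knockout cells is measured by ATP luminescence after at least 48 hr compound exposure at 37 °C, with DMSO substituting for the 20 nM CPT used in the parallel screen.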
* marks the source's active call; other numbers are inactive results; ? = inconclusive; . = not tested or not shown. Unless noted, the call rests on the fitted dose curve; in most records, active means well fitted curve in the direction sought with a large enough effect; inconclusive means small, poorly fitted or top-dose-only effect, or another doubt; inactive means no such curve, though single readings can be large; an effect the other way counts as inactive or inconclusive. Unless noted, on the % scale 0 is the no-effect control and ±100 the full control effect.

SMILES	DT40 TDP1 CPT	HT1080-NT tox	IL1B secr inh	HT1080 IDH1KD tx	12-LOX inh	TDP1 cell noCPT
CC1C(=O)N(Cc2ccccc2F)c2ccccc2N1C(=O)c1c(F)cccc1F (centres undefined)	18.4µM*	-0.6%	?	-13.0%	?	18.4µM*
O=C(CN1CCN(S(=O)(=O)N2CCCCCC2)CC1)Nc1ccc(F)cc1	1.6%	-12.2%	-15.0	-13.1%	-9.2%	-17.8%
CCOC(=O)c1c(S(=O)(=O)N2CCCC(C(=O)N3CCN(c4ccccc4)CC3)C2)c(C)n(C)c1C (centres undefined)	14.6µM*	.	.	.	-19.0%	?
COc1ccc2oc(=O)cc(CN3CCN(C(=O)c4cccc(C)c4)CC3)c2c1	.	.	.	.	31.1%	.
CCN1/C(=C2/SC(=S)N(C)C2=O)C=Cc2cc(C)ccc21	-7.9%	24.0%	-8.7	23.5%	?	-0.4%
CCOc1cc(CNCCSc2nnnn2C)cc(Br)c1OCc1ccccc1F	16.4µM*	?	-65.2*	?	?	12.6µM*
Cc1c(C(=O)Oc2cccc3cccnc23)cccc1[N+](=O)[O-]	?	?	-65.8*	?	-14.2%	?
O=C(Nc1ccc(NC(=O)c2ccc([N+](=O)[O-])o2)cc1Cl)c1ccco1	?	-13.4%	.	?	3.5%	?
CCN(CC)c1nc2ccccc2nc1C(=O)Nc1ccc(Cl)cc1	.	.	.	.	-0.8%	.
CC(=O)N1CCN(c2ccccc2NC(=O)COc2ccccc2C)CC1	?	-0.5%	0.0	-0.2%	0.0%	?
CCc1ccccc1NC(=O)c1ccc(-n2c(C)ccc2C)cc1	?	?	-83.2*	?	0.0%	?
CCC(C)c1ccccc1NC(=S)NC(=O)c1ccco1 (centres undefined)	23.1µM*	3.6%	0.0	11.5%	?	13µM*
Cc1ccc2nc(-c3ccc(NC(=O)COC(=O)c4ccco4)cc3)sc2c1	-21.6%	?	-50.6*	?	-17.3%	?
COc1ccc(N(CC(=O)Nc2ccc(OC)cc2OC)S(=O)(=O)c2ccccc2)cc1	23.1µM*	-23.8%	13.7	?	2.9%	18.4µM*
Cn1c(SCC(=O)N2CCc3ccccc32)nnc1-c1cccc(F)c1	.	.	.	.	5.5%	.
C[C@]12CCC(O)CC1CCC1C2CC[C@]2(C)C(c3cc(C(F)(F)F)n[nH]3)CCC12 (some centres undefined)	?	0.1%	19.9	0.4%	-0.7%	13µM*
CCCN(CCC)C(=O)C1CCCN(S(=O)(=O)c2cc(Br)cc3c2N(C(=O)CC)CC3)C1 (centres undefined)	?	.	.	.	1.4%	20.6µM*
COc1cccc(Nc2nc(-c3ccc(CNC(C)=O)s3)cs2)c1	.	.	.	.	15.8µM*	.
Cc1ccc(S(=O)(=O)N2CCN(C(=O)c3cc4cc(C)ccc4nc3C)CC2)c(C)c1	.	.	.	.	-26.5%	.
OC(CNCc1ccccc1)COCc1ccc(Cl)cc1 (centres undefined)	6.6%	-27.5%	-13.5	-15.6%	-13.9%	-4.8%
CC(C)N=C(N)N=C(N)Nc1ccc(Cl)cc1	25.9µM*	?	?	?	-12.3%	9.2µM*
CCSc1nnc(NC(=O)c2nc(S(=O)(=O)Cc3ccc(F)cc3)ncc2Cl)s1	13µM*	?	-103.2*	?	-6.5%	10.3µM*
COc1cc(NC(=O)CC(c2cccs2)N2Cc3ccccc3C2=O)cc(OC)c1OC (centres undefined)	23.1µM*	.	.	.	-17.8%	23.1µM*
Cc1[nH]n(-c2ccccc2)c(=O)c1/C=N/NC(=O)c1cccc([N+](=O)[O-])c1	0.259µM*	?	134.6	?	375.4%	0.651µM*
COc1cc(C#Cc2c(-c3cncn3C)n(C)c3ccc(-c4ccc(OC)c(OC)c4)cc23)cc(OC)c1	?	-22.1%	-11.9	?	-1.3%	?
SMILES	DT40 TDP1 CPT	HT1080-NT tox	IL1B secr inh	HT1080 IDH1KD tx	12-LOX inh	TDP1 cell noCPT
Cc1ccc(-n2c(N)c(C(=O)NCc3ccco3)sc2=S)cc1	?	-14.2%	-58.3*	-16.6%	?	-28.6%
Cc1cccc(NC(=O)C(C#N)C(=O)CCc2ccccc2)c1 (centres undefined)	.	.	.	.	31.6µM*	.
N#Cc1ccccc1NC(=O)C(=O)NCC(c1cccnc1)N1CCc2ccccc21 (centres undefined)	20.6µM*	.	.	.	-4.5%	16.4µM*
CCN(CC)c1ccc(C(=O)Nc2ccccc2)cc1[N+](=O)[O-]	-5.7%	-8.0%	-95.6*	-18.1%	-38.0%	?
CN(C)CCCNC(=O)C[C@H]1C[C@H](C(=O)N2CCCCC2)[C@@]2(CCc3ccccc3)c3[nH]c4cc(CCC(=O)N(C)C)ccc4c3CCN2C1=O	-4.7%	0.4%	-10.4	2.9%	-3.3%	-8.9%
O=c1c2c(-c3ccccc3)csc2ncn1/N=C/c1c2ccccc2cc2ccccc12	?	-6.8%	36.6	-12.5%	0.4%	16.4µM*
O=C(NC1CCCCC1)C(c1ccc(O)cc1)N(CC1CCCO1)C(=O)C1COc2ccccc2O1 (centres undefined)	?	4.61µM*	-12.5	4.61µM*	-12.7%	?
COc1ccccc1-c1oc2ccccc2c1C#CC1(N)CCCCC1	16.4µM*	-12.0%	?	-5.5%	?	14.6µM*
O=C(NCC(O)COc1cccc(C(F)(F)F)c1)C1CCC1 (centres undefined)	.	.	.	.	7.3%	.
COc1ccc2c(c1)[C@@]1(C)CCC[C@](C)(CO)C1CC2 (some centres undefined)	?	.	.	.	.	-29.5%
O=C(C1CCCCC1)N1CCN(C2CCN(Cc3cccnc3)C2=O)CC1 (centres undefined)	.	.	.	.	25.1%	.
CCC(C)NC(=O)C1COC2(CCC(C)CC2)N1C(=O)c1ccccc1F (centres undefined)	.	.	.	.	24.1%	.
COc1ccccc1N1CCN(CCCCOc2cccc3ccccc23)CC1	18.4µM*	?	-56.5*	16.4µM*	?	9.2µM*
COc1ccc(-c2c(C)nn3c(NC4CCCC4)cc(C)nc23)cc1OC	?	-2.8%	-3.7	-12.2%	8.5%	?
O=C(CCCCCn1c(SCc2ccncc2)nc2ccccc2c1=O)NCc1ccco1	?	?	?	11.2µM*	?	?
O=C(NC1CCCCC1)C(c1ccccc1F)N(Cc1ccco1)C(=O)Cn1nnc2ccccc21 (centres undefined)	?	-8.0%	-7.0	-0.9%	-20.2%	18.4µM*
C=C(C)Cn1c(N2CCN(CC(N)=O)CC2)nc2c1c(=O)[nH]c(=O)n2C	.	.	.	.	-0.4%	.

From PubChem BioAssay
